For eleven compounds, Percent Effect results are on record in ChEMBL document CHEMBL3988442, “University of Dundee, Small-Polar-MMV Screening Library” (2021).

For some of these results: Potency and affinity values are given separately.

Holding throughout (design): scale not given: direction of the effect not stated beside the values
Test [1] addresses Protein translocase subunit SecA (Escherichia coli (strain K12)) (UniProt P10408). Kind of test: Assay to Identify E. coli SecA ATPase Inhibitors. Format: functional. Conditions: 30 µM.
The target in test [2] is T1, Ubiquitin-activating enzyme e1, putative (Leishmania donovani (strain BPK282A1)) (UniProt E9BSI1).
T1 sequence (whole entry): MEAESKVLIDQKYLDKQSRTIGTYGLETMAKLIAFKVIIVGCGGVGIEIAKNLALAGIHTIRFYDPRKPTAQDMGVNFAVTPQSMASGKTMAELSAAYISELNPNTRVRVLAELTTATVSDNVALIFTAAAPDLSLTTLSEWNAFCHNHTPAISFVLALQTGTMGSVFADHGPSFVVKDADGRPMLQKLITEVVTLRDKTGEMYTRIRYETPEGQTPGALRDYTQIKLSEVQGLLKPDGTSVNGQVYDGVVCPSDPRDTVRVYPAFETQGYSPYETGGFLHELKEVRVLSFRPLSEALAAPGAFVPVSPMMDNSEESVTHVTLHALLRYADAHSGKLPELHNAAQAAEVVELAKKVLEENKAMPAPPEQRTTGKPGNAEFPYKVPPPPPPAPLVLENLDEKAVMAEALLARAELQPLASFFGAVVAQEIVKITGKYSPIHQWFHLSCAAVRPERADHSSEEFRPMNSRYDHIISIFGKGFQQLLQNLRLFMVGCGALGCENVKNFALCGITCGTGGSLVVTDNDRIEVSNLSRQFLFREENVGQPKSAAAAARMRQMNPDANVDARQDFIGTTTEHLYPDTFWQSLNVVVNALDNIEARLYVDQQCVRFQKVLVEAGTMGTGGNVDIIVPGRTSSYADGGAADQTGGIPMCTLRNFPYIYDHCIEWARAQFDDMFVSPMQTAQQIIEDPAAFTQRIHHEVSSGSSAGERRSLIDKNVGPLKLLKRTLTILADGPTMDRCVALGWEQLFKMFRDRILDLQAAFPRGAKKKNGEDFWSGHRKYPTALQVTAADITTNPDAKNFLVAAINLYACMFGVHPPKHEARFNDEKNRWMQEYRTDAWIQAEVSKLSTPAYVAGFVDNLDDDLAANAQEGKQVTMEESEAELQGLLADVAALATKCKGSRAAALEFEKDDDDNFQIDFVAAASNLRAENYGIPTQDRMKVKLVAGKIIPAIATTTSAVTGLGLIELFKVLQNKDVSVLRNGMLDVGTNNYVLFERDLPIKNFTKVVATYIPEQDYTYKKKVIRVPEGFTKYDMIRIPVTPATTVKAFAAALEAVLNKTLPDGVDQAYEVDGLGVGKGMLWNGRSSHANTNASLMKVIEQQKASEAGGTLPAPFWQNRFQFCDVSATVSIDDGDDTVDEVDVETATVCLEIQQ
Kind of test: Leishmania donovani Ubiquitin Activating Enzyme (LdE1). Format: functional. Conditions: 30 µM.

The target of test [3] is AMP-activated protein kinase, AMPK (Homo sapiens) (UniProt P54646+O43741+P54619+Q9UGJ0+Q9Y478+Q13131+Q9UGI9). Kind of test: AMP-dependent Kinase enzyme assay. An in vitro enzyme assay that detects ADP turnover that is directly proportional to AMPK activity. This uses naive AMPK that is activated during the assay with MK-8722. Conditions: 30 µM. Format: functional.
Test [4] has as its target Sialic acid-binding Ig-like lectin 9 (Homo sapiens) (UniProt Q9Y336). Kind of test: Hs-Siglec9 ALPHAscreen SOP 20170721. Conditions: 10 µM. In general terms: In Alpha technology, singlet oxygen from a donor bead excites a nearby acceptor bead.
The test system of a further test is Trypanosoma cruzi. Kind of test: Trypanosoma cruzi phosphomannomutase and mannose-1-phosphate guanylyltransferase assay. Format: functional. Conditions: 10 µM.
The target in test [5] is T2, Arginase-2, mitochondrial (Homo sapiens) (UniProt P78540).
T2 sequence (whole entry): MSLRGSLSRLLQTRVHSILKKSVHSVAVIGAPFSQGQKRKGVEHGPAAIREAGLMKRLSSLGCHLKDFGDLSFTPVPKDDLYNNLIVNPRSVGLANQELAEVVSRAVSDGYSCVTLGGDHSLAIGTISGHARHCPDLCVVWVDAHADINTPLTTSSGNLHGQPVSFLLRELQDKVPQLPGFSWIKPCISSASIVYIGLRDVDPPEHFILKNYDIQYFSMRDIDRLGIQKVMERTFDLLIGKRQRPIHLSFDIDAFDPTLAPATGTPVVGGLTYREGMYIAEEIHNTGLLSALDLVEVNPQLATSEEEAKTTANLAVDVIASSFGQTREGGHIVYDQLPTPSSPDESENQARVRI
Kind of test: in vitro enzyme assay to detect the production of urea directly proportional to the activity of Arginase II. Further: in the data most compounds retested in dose-response had high values. Format: functional. Conditions: 33.3 µM.

Test [6] concerns the target T3, Proteasome subunit beta (Trypanosoma cruzi) (UniProt O96673).
T3 sequence (whole entry): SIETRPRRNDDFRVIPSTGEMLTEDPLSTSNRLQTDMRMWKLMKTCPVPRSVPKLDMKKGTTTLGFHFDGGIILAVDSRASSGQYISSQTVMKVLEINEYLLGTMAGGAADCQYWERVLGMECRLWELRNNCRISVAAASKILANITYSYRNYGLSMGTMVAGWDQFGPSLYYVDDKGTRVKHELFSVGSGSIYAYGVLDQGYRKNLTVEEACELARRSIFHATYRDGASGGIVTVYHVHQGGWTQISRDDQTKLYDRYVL
Kind of test: Trypanosoma cruzi proteasome chymotrypsin-like activity (TcProtChymo) assay. Further: in the data most compounds retested in dose-response had high values. Format: functional. Conditions: 9.37 µM.

The species named for another test is Homo sapiens. Kind of test: To identify inhibition of the IFN signalling (Jak-Stat) pathway via expression of an eGFP reporter gene under the control of an IFN-stimulated response element (ISRE) containing MxA promoter. The format is functional. Conditions: 30 µM. (In general: Reporter assays use an easily measured gene product as a stand-in for the process of interest.)

Test [7] has as its target T4, Tyrosyl-tRNA synthetase, putative (Trypanosoma cruzi (strain CL Brener)) (UniProt Q4DSP6).
T4 sequence (whole entry): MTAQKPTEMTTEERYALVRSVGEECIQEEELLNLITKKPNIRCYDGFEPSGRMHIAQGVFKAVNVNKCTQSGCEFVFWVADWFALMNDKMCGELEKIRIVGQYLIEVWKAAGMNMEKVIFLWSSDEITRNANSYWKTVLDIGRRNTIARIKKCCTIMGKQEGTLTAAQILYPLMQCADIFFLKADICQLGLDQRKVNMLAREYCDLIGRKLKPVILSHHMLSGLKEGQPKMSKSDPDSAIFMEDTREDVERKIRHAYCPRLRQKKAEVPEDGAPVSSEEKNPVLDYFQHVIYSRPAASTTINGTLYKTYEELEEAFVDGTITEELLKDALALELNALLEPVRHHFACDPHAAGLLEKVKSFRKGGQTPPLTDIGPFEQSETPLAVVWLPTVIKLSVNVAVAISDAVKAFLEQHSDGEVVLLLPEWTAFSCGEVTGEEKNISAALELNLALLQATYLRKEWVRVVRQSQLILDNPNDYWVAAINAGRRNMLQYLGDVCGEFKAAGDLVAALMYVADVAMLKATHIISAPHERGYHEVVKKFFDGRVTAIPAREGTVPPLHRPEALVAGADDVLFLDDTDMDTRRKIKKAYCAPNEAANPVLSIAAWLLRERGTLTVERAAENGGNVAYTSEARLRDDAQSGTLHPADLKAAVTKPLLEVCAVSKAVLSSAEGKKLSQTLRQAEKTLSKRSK
Kind of test: Trypanosoma cruzi tyrosyl tRNA synthetase (TcYRS) _High Tyrosine SOP. Further: in the data most compounds retested in dose-response had high values. Format: functional. Conditions: 30 µM.

The target of test [8] is T4, Tyrosyl-tRNA synthetase, putative (Trypanosoma cruzi (strain CL Brener)). Kind of test: Trypanosoma cruzi tyrosyl tRNA synthetase (TcYRS) SOP. The format is functional. Conditions: 30 µM.
Test [9] addresses Chromo domain-containing protein 1 (Saccharomyces cerevisiae (strain ATCC 204508 / S288c) (Baker's yeast)) (UniProt P32657). Kind of test: ScCHD-1 Enzyme Inhibition Assay. Further: in the data most compounds retested in dose-response had high values. Format: functional. Conditions: 30 µM.

Chain of Sialic acid-binding Ig-like lectin 9 (Homo sapiens) (Q9Y336 whole entry): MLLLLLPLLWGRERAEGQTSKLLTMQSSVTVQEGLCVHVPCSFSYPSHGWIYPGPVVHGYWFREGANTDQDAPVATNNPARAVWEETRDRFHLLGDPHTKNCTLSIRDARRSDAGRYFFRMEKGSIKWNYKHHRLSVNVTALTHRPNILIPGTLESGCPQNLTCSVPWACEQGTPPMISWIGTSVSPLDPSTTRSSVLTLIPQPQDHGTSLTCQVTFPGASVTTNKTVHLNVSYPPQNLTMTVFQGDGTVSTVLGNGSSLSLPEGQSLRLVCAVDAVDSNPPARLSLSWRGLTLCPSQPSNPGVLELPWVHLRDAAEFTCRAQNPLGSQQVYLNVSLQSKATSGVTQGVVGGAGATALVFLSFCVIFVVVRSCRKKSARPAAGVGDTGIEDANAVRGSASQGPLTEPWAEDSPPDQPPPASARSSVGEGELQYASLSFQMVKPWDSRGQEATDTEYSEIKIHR
Chain of Protein translocase subunit SecA (Escherichia coli (strain K12)) (P10408 whole entry): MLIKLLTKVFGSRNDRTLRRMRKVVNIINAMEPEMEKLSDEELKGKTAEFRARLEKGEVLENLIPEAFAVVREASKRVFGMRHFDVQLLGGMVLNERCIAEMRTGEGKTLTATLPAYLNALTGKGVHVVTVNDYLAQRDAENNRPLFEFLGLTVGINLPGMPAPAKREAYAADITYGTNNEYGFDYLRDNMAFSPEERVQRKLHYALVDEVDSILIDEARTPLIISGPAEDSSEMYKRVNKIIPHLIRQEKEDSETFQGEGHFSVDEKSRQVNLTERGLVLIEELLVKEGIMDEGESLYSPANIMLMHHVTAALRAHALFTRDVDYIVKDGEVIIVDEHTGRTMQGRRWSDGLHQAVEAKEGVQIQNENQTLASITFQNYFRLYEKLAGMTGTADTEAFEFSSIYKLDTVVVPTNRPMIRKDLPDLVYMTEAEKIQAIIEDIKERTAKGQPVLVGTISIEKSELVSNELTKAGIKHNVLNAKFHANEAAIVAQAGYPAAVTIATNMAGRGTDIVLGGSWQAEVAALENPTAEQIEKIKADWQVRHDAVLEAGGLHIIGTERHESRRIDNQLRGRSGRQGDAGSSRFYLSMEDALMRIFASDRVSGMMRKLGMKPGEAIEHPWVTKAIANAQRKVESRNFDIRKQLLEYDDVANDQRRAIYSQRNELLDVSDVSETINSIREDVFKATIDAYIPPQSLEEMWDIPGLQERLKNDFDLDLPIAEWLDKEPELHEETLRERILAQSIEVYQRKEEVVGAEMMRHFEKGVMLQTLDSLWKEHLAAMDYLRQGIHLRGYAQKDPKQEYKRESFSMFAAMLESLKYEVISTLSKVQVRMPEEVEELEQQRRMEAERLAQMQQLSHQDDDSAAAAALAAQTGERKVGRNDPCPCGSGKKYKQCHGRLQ
Chain of Chromo domain-containing protein 1 (Saccharomyces cerevisiae (strain ATCC 204508 / S288c) (Baker's yeast)) (P32657 whole entry, the tested form may be a part): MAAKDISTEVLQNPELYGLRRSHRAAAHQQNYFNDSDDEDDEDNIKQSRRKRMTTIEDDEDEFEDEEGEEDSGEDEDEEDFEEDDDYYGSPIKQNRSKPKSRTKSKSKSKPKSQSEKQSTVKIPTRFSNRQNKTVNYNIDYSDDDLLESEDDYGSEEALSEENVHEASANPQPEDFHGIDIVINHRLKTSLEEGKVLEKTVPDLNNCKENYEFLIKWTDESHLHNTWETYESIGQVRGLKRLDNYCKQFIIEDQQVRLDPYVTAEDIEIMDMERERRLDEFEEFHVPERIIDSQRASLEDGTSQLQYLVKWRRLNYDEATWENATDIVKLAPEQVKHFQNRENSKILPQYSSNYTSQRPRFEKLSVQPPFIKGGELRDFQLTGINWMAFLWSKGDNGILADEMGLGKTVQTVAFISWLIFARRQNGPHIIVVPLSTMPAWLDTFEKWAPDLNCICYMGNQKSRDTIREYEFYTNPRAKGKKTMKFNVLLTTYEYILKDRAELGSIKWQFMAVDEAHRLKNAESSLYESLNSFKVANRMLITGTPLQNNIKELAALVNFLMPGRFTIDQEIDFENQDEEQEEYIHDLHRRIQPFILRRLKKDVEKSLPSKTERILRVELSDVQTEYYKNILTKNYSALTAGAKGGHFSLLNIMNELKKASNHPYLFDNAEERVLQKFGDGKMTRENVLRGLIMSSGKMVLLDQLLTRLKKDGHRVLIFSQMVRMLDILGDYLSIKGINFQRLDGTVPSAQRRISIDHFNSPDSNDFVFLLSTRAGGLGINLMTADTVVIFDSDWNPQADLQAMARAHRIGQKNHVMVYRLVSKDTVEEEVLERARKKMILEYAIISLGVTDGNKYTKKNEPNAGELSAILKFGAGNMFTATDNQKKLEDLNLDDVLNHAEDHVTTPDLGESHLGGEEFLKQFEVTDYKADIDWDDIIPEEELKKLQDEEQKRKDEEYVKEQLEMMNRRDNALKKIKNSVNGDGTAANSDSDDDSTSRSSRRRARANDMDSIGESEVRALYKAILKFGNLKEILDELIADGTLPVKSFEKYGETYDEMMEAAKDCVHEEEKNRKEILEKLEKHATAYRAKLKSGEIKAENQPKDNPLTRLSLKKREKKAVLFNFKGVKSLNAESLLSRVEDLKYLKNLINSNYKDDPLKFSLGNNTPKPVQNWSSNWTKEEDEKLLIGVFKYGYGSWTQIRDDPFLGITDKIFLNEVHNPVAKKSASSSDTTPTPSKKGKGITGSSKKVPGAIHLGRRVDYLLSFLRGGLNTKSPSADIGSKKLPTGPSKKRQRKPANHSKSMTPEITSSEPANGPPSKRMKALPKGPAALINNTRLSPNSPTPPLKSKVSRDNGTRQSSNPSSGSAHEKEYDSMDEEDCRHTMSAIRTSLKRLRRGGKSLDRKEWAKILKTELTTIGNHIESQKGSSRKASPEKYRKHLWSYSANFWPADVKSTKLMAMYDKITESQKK

On to `Cc1ncc(CNCC2CCCN2c2cccnn2)s1` (stereo unspecified), for which the Percent Effect was 0.235% in test [1]; 8.86% in [2]; -1.3% in [3]; -1.84% in [4]; 3.79% with Trypanosoma cruzi; 5.38% in [5]. The Percent Effect in [6] was 15.9%; in the test filed under Homo sapiens, 22.7%; in test [7], 9.38%; in [8], 12.7%; in [9], -17.8%.

Take `COCCOc1ccc(NC(=O)N(C)Cc2ccsc2)cn1`: the Percent Effect in test [1] was 1.05%; in test [2] it was 17.7%; in test [3], -9.72%; in test [4] it was -8.23%; in the test on Trypanosoma cruzi, -9.35%; in test [5] it was 2.28%. The Percent Effect in [6] is 7.94%; in the test filed under Homo sapiens it was 12.9%; in test [7], 2.46%; in test [8], 13.9%; in [9] it was -6.06%.

Turning to `Cc1noc(CN(Cc2ccc3c(c2)OCO3)Cc2ccc(C)o2)n1`, the Percent Effect is -2.53% in [1]; 13.5% in test [2]; -9.33% in [3]; -9.31% in [4]; -5.75% in the test with Trypanosoma cruzi; 3.21% in test [5]. Also, the Percent Effect is 13.3% in [6]; 27.4% in the test filed under Homo sapiens; 8.37% in test [7]; 13.6% in test [8]; -6.37% in [9].

For the compound `COCCNS(=O)(=O)c1cccc2c1CN(C(=O)c1ccccc1)CC2`, the Percent Effect was -6.17% in test [1]; -4.17% in test [2]; 4.56% in [3]; 0.0622% in test [4]; -1.65% in the test on Trypanosoma cruzi; -2.21% in test [5]. Further, the Percent Effect is 4.39% in test [6]; 34.9% in the test filed under Homo sapiens; -4.21% in [7]; -10.3% in test [8]; 4.48% in test [9].

In the case of `O=C([C@@H]1CCO[C@@H]2CCN(Cc3cccnc3)C[C@H]21)N1CCCCO1`, the Percent Effect was -2.75% in test [1]; 14.7% in [2]; 2.91% in test [3]; 5.02% in test [4]; -1.57% in the test on Trypanosoma cruzi; -6.51% in test [5]. The Percent Effect was 11.5% in [6]; 17.3% in the test listed under Homo sapiens; 4.23% in test [7]; 7.69% in [8]; -7.97% in test [9].

On to `O=C(Nc1cnn(CCN2CCOCC2)c1)c1ccccn1`, for which the Percent Effect in [1] is -3.13%; in test [2], 10.5%; in test [3], 3.43%; in [4], 9.01%; in the test with Trypanosoma cruzi, 3.38%; in test [5], 0%. The Percent Effect is 5.85% in test [6]; -7.34% in the test listed under Homo sapiens; 5.39% in test [7]; 12.2% in test [8]; 0.887% in test [9].

Take `Cc1ccc(N2CCCN(C(=O)C(C(C)C)n3cncn3)CC2)nn1` (stereo unspecified): the Percent Effect in test [1] was -1.22%; in [2], 16.2%; in test [3], -7.95%; in test [4] it was 9.29%; in the test on Trypanosoma cruzi it was 3.62%; in [5] it was 2.03%. Further, the Percent Effect in test [6] is 9.16%; in the test listed under Homo sapiens, 9.49%; in [7] it was 7.92%; in [8] it was 25.6%; in test [9], -6.51%.

As to `CC[C@@H](CO)NC(=O)c1coc(COc2ccc(OC)cc2)n1`, the Percent Effect is -3.54% in test [1]; 10.8% in test [2]; -5.65% in test [3]; -1.14% in test [4]; -2.05% in the test on Trypanosoma cruzi; -0.744% in test [5]. Also, the Percent Effect in [6] was 5.58%; in the test listed under Homo sapiens it was -2.06%; in test [7], 6.45%; in test [8] it was 18.5%; in test [9], -1.77%.

For the compound `CN(Cc1ccc2c(c1)OCO2)Cc1nc2c(cnn2C)c(=O)[nH]1`, the Percent Effect in test [1] is -3.58%; in test [2], 5.26%; in test [3] it was 0.733%; in [4] it was -4.42%; in the test with Trypanosoma cruzi it was 0.467%; in test [5], -4.32%. Also, the Percent Effect is -0.592% in test [6]; 4.07% in the test filed under Homo sapiens; 8.37% in test [7]; 6.17% in [8]; -3.9% in test [9].

For the compound `CC(=O)Nc1nc(CN2CCn3c(nnc3C3CC3)C2)cs1`, the Percent Effect in [1] is -1.36%; in [2], 5.41%; in test [3], 0.348%; in test [4], 6.61%; with Trypanosoma cruzi it was 5.11%; in [5] it was -9.06%. For the same compound, the Percent Effect in test [6] is -3.59%; in the test filed under Homo sapiens, 2.7%; in test [7], 0.99%; in [8] it was 11%; in test [9], -3.08%.

Take `CN(CCn1cccn1)S(=O)(=O)N1CCCC1c1ccco1` (stereo unspecified): the Percent Effect is 1.7% in [1]; -5.41% in test [2]; -2.17% in [3]; -0.333% in test [4]; -5.48% in the test on Trypanosoma cruzi; 9.43% in [5]. Besides, the Percent Effect is -3.05% in test [6]; 13.8% in the test filed under Homo sapiens; -0.99% in [7]; -6.1% in [8]; 3.02% in [9].
